Laboratory results as given in the supplement of paper PMC6555819.

Experiments:
Experiment in all cases: PBM binding z-score (relative to random genomic background probes); higher = stronger binding; sequences stand for … in GC…GCGATTGACAGCGTAGAATGAAGG
[1] = tested on: FXR:RXRa (NR concentration 270 nM, RXRa partner concentration 90 nM)
Outline: (§1)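 Binding z-scores take random background probes as their reference. They come from custom Agilent 4×180K protein-binding microarrays incubated 1 h with ligand-free nuclear receptor dimers, with antibodies against each partner (one per run) detecting binding. Scanned fluorescence was regression-normalized.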

[2] = tested on: LXRa:RXRa (NR concentration 270 nM, RXRa partner concentration 90 nM)
Outline: as §1

[3] = tested on: LXRa homodimer (NR concentration 270 nM)
Outline: as §1

[4] = tested on: LXRb:RXRa (NR concentration 270 nM, RXRa partner concentration 90 nM)
Outline: as §1

[5] = tested on: LXRb homodimer (NR concentration 270 nM)
Outline: as §1

[6] = tested on: PPARa:RXRa (NR concentration 270 nM, RXRa partner concentration 90 nM)
Outline: as §1

[7] = tested on: PPARg:RXRa (NR concentration 180 nM, RXRa partner concentration 90 nM)
Outline: as §1

[8] = tested on: PPARg:RXRa 270nM:90nM, anti-RXR (NR concentration 270 nM, RXRa partner concentration 90 nM)
Outline: as §1

[9] = tested on: PPARg:RXRa 30nM:10nM, anti-RXR (NR concentration 30 nM, RXRa partner concentration 10 nM)
Outline: as §1

[10] = tested on: PPARg:RXRa 90nM:30nM, anti-RXR (NR concentration 90 nM, RXRa partner concentration 30 nM)
Outline: as §1

Sequence: ATATGTACGTTACATCCGGGTCATTCAGGCTATG
- PBM binding z-score [1]: 1.77
- PBM binding z-score [2]: 1.94
- PBM binding z-score [3]: 1.06
- PBM binding z-score [4]: 2.44
- PBM binding z-score [5]: 0.756
- PBM binding z-score [6]: 2.53
- PBM binding z-score [7]: 1.39
- PBM binding z-score [8]: 1.41
- PBM binding z-score [9]: 0.502
- PBM binding z-score [10]: 1.35

Sequence: CGTCAAAGTTCAAGGTGACGTAACAGAAAGCAGC
- PBM binding z-score [1]: 6.62
- PBM binding z-score [2]: 5.96
- PBM binding z-score [3]: 2.8
- PBM binding z-score [4]: 3.49
- PBM binding z-score [5]: 0.846
- PBM binding z-score [6]: 4.92
- PBM binding z-score [7]: 4.71
- PBM binding z-score [8]: 5.65
- PBM binding z-score [9]: 2.12
- PBM binding z-score [10]: 4.45

Sequence: TAGCCTAGGGCATGCGGGCCAGTATAGTGTCGGC
- PBM binding z-score [1]: -0.782
- PBM binding z-score [2]: -0.599
- PBM binding z-score [3]: -1.01
- PBM binding z-score [4]: -1.17
- PBM binding z-score [5]: -1.07
- PBM binding z-score [6]: -0.591
- PBM binding z-score [7]: -0.378
- PBM binding z-score [8]: -0.777
- PBM binding z-score [9]: -1.03
- PBM binding z-score [10]: -0.989

Sequence: CAAACTAGGTCACCGGAAGGTAAAAGTCCGCATG
- PBM binding z-score [1]: 4.56
- PBM binding z-score [2]: 3.72
- PBM binding z-score [3]: 0.573
- PBM binding z-score [4]: 2.66
- PBM binding z-score [5]: 0.507
- PBM binding z-score [6]: 5.39
- PBM binding z-score [7]: 9.08
- PBM binding z-score [8]: 7.23
- PBM binding z-score [9]: 5.39
- PBM binding z-score [10]: 7.11

Sequence: ACTAGCAGGCGAAGGGTCACTCAAGATTAGTCCG
- PBM binding z-score [1]: 2.18
- PBM binding z-score [2]: 2.19
- PBM binding z-score [3]: 0.132
- PBM binding z-score [4]: 2.12
- PBM binding z-score [5]: -0.71
- PBM binding z-score [6]: 3.72
- PBM binding z-score [7]: 5.6
- PBM binding z-score [8]: 5.62
- PBM binding z-score [9]: 3.86
- PBM binding z-score [10]: 6.27

Sequence: CAAACTAGGTCAAGAGGTCAATGTCCGCTTCCCG
- PBM binding z-score [1]: 6.4
- PBM binding z-score [2]: 6.19
- PBM binding z-score [3]: 5.74
- PBM binding z-score [4]: 4.72
- PBM binding z-score [5]: 1.58
- PBM binding z-score [6]: 6.11
- PBM binding z-score [7]: 9.5
- PBM binding z-score [8]: 7.94
- PBM binding z-score [9]: 6.68
- PBM binding z-score [10]: 8

Sequence: GCTTACGGGTTAAAGGTTATAGCATGAATAGAAT
- PBM binding z-score [1]: 4.76
- PBM binding z-score [2]: 4.09
- PBM binding z-score [3]: 0.422
- PBM binding z-score [4]: 4.17
- PBM binding z-score [5]: 0.397
- PBM binding z-score [6]: 5.9
- PBM binding z-score [7]: 8.86
- PBM binding z-score [8]: 7.5
- PBM binding z-score [9]: 6.81
- PBM binding z-score [10]: 8.18

Sequence: CCCACTGGGCCACGAAAGGTCATTGATTCAGTGA
- PBM binding z-score [1]: 3.78
- PBM binding z-score [2]: 5.11
- PBM binding z-score [3]: 5.17
- PBM binding z-score [4]: 4.22
- PBM binding z-score [5]: 0.369
- PBM binding z-score [6]: 4.8
- PBM binding z-score [7]: 4.92
- PBM binding z-score [8]: 4.99
- PBM binding z-score [9]: 1.85
- PBM binding z-score [10]: 3.53

Sequence: CCTTACGGGTCACTCCAGGTTATAGTATCGGAGT
- PBM binding z-score [1]: 4.76
- PBM binding z-score [2]: 7.84
- PBM binding z-score [3]: 2.33
- PBM binding z-score [4]: 5.52
- PBM binding z-score [5]: 0.0567
- PBM binding z-score [6]: 4.62
- PBM binding z-score [7]: 3.5
- PBM binding z-score [8]: 3.93
- PBM binding z-score [9]: 1.33
- PBM binding z-score [10]: 2.85

Sequence: ATTTCTAGGTAACAAGTTCAGTGAAAGAGAGGAC
- PBM binding z-score [1]: 1.38
- PBM binding z-score [2]: 1.39
- PBM binding z-score [3]: 1.04
- PBM binding z-score [4]: 1.18
- PBM binding z-score [5]: 1.41
- PBM binding z-score [6]: 2.76
- PBM binding z-score [7]: 3.06
- PBM binding z-score [8]: 3.44
- PBM binding z-score [9]: 1.82
- PBM binding z-score [10]: 3.09

Sequence: CAAACTAGGTCAAGGCCAAAGTCGGTTTGTGCCA
- PBM binding z-score [1]: 3.98
- PBM binding z-score [2]: 2.52
- PBM binding z-score [3]: 0.111
- PBM binding z-score [4]: 1.71
- PBM binding z-score [5]: -0.0886
- PBM binding z-score [6]: 4.91
- PBM binding z-score [7]: 8.07
- PBM binding z-score [8]: 6.77
- PBM binding z-score [9]: 4.34
- PBM binding z-score [10]: 6.26

Sequence: ATCGAAAGGTCGATGTGAGTATAGAGAAAGGGAA
- PBM binding z-score [1]: 3.06
- PBM binding z-score [2]: 2.82
- PBM binding z-score [3]: -0.178
- PBM binding z-score [4]: 2
- PBM binding z-score [5]: 0.549
- PBM binding z-score [6]: 3.35
- PBM binding z-score [7]: 1.66
- PBM binding z-score [8]: 1.77
- PBM binding z-score [9]: 1.02
- PBM binding z-score [10]: 1.33

Sequence: AGTCAAAGTTCAGGACGAGGTTACGTAAAGCACG
- PBM binding z-score [1]: 4.83
- PBM binding z-score [2]: 4.65
- PBM binding z-score [3]: 2.06
- PBM binding z-score [4]: 2.7
- PBM binding z-score [5]: 0.273
- PBM binding z-score [6]: 3.73
- PBM binding z-score [7]: 5.02
- PBM binding z-score [8]: 4.89
- PBM binding z-score [9]: 2.32
- PBM binding z-score [10]: 4.2

Sequence: TCTATTAGTTGAAGGGCCACCGACGAGTCCGTTT
- PBM binding z-score [1]: 0.67
- PBM binding z-score [2]: 0.709
- PBM binding z-score [3]: 0.433
- PBM binding z-score [4]: 0.782
- PBM binding z-score [5]: 0.195
- PBM binding z-score [6]: 0.892
- PBM binding z-score [7]: 0.0935
- PBM binding z-score [8]: 2.33
- PBM binding z-score [9]: 3.78
- PBM binding z-score [10]: 3.03

Sequence: ATCTCTAGCTAACCAAGTTCAGTGAATGCCGAAC
- PBM binding z-score [1]: -0.0786
- PBM binding z-score [2]: 0.353
- PBM binding z-score [3]: 0.78
- PBM binding z-score [4]: 0.261
- PBM binding z-score [5]: 0.798
- PBM binding z-score [6]: -0.0272
- PBM binding z-score [7]: -0.107
- PBM binding z-score [8]: -0.251
- PBM binding z-score [9]: -0.294
- PBM binding z-score [10]: -0.0743

Sequence: AATACAGGGTCATCGTAGGCCAGGGTACGCACAG
- PBM binding z-score [1]: 7.02
- PBM binding z-score [2]: 6.11
- PBM binding z-score [3]: 2.59
- PBM binding z-score [4]: 4.52
- PBM binding z-score [5]: 1.33
- PBM binding z-score [6]: 5.71
- PBM binding z-score [7]: 6.91
- PBM binding z-score [8]: 6.06
- PBM binding z-score [9]: 2.54
- PBM binding z-score [10]: 4.9

Sequence: CATACAGGGTCAGCTAGGCCACAGTAGGGACGGC
- PBM binding z-score [1]: 4.61
- PBM binding z-score [2]: 3.07
- PBM binding z-score [3]: -0.102
- PBM binding z-score [4]: 2.31
- PBM binding z-score [5]: 0.444
- PBM binding z-score [6]: 4.29
- PBM binding z-score [7]: 3.75
- PBM binding z-score [8]: 3.32
- PBM binding z-score [9]: 0.994
- PBM binding z-score [10]: 2.01

Sequence: CAAACTAGGTCAAGAGGTTAAAGTCCGCTTCCCG
- PBM binding z-score [1]: 5.05
- PBM binding z-score [2]: 4.32
- PBM binding z-score [3]: 2.01
- PBM binding z-score [4]: 3.13
- PBM binding z-score [5]: 0.567
- PBM binding z-score [6]: 5.3
- PBM binding z-score [7]: 8.91
- PBM binding z-score [8]: 7.27
- PBM binding z-score [9]: 5.14
- PBM binding z-score [10]: 7.16

Sequence: CCTAGTTGGTCAGAAGGTCACACACCGGATATGA
- PBM binding z-score [1]: 3.53
- PBM binding z-score [2]: 3.45
- PBM binding z-score [3]: 1.87
- PBM binding z-score [4]: 3.36
- PBM binding z-score [5]: 1.07
- PBM binding z-score [6]: 4.17
- PBM binding z-score [7]: 2.81
- PBM binding z-score [8]: 4.25
- PBM binding z-score [9]: 1.8
- PBM binding z-score [10]: 3.82

Sequence: TCTAGTTGGGCAAAGGTCACACACTCGAAATGCG
- PBM binding z-score [1]: 5.48
- PBM binding z-score [2]: 5.45
- PBM binding z-score [3]: 3.14
- PBM binding z-score [4]: 5.08
- PBM binding z-score [5]: 0.789
- PBM binding z-score [6]: 6.58
- PBM binding z-score [7]: 10.4
- PBM binding z-score [8]: 9.73
- PBM binding z-score [9]: 9.07
- PBM binding z-score [10]: 10.3

Sequence: GCAGACAGATGAAACGCAGGTAACTCAGGGTGGC
- PBM binding z-score [1]: -0.734
- PBM binding z-score [2]: -0.704
- PBM binding z-score [3]: -0.594
- PBM binding z-score [4]: -0.986
- PBM binding z-score [5]: -1.14
- PBM binding z-score [6]: -0.624
- PBM binding z-score [7]: 0.616
- PBM binding z-score [8]: -0.641
- PBM binding z-score [9]: -0.438
- PBM binding z-score [10]: -0.564

Sequence: TGAATGAGGTTATAAGATCAGGGACCGTTGCAAA
- PBM binding z-score [1]: 1.45
- PBM binding z-score [2]: 1.26
- PBM binding z-score [3]: 0.0374
- PBM binding z-score [4]: 1.01
- PBM binding z-score [5]: -0.286
- PBM binding z-score [6]: 2.6
- PBM binding z-score [7]: 1.45
- PBM binding z-score [8]: 2.32
- PBM binding z-score [9]: 0.865
- PBM binding z-score [10]: 1.63

Sequence: TCTTGGAGATCAACAGGAGGTTAAGAAAGATCGA
- PBM binding z-score [1]: 0.373
- PBM binding z-score [2]: 1.25
- PBM binding z-score [3]: -0.0581
- PBM binding z-score [4]: 0.942
- PBM binding z-score [5]: -0.782
- PBM binding z-score [6]: 1.44
- PBM binding z-score [7]: 0.02
- PBM binding z-score [8]: 1.23
- PBM binding z-score [9]: 2.38
- PBM binding z-score [10]: 1.62

Sequence: GCTTGTAGATCCAGGTTAAGAAAGACTAAGCTAA
- PBM binding z-score [1]: -0.143
- PBM binding z-score [2]: -0.0321
- PBM binding z-score [3]: -0.394
- PBM binding z-score [4]: -0.191
- PBM binding z-score [5]: -0.462
- PBM binding z-score [6]: 0.491
- PBM binding z-score [7]: -0.204
- PBM binding z-score [8]: 0.0602
- PBM binding z-score [9]: -0.441
- PBM binding z-score [10]: -0.11
